PubChem BioAssay
The source made the active and inactive calls. Unless noted, how the calls were made is not given here.

Legend:
[1] = A549 cell viability effects, profiling panel, calcein-AM fluorescence, 48 h, basal (AID 1162); conditions: higher = more signal; further: test concentration not given here
[2] = adipocyte viability effects, profiling panel, cell-based, 3T3-L1 adipocytes, calcein-AM fluorescence, 48 h, basal (AID 1163); conditions: 3T3-L1 adipocytes viability, higher = more signal; further: test concentration not given here
[3] = HepG2 cell viability effects, profiling panel, calcein-AM fluorescence, 48 h, basal (AID 1164); conditions: higher = more signal; further: test concentration not given here
[4] = MM1S cell viability effects, profiling panel, calcein-AM fluorescence, 48 h, basal (AID 1165); conditions: higher = more signal;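 further: viability of MM1S multiple myeloma cells under basal unstimulated conditions; test concentration not given here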
[5] = basal RPMI8226 viability, no added stimulus, profiling panel, cell-based, calcein-AM fluorescence, 48 h, PK04 Diversity Set (AID 1166); conditions: RPMI8226 myeloma viability, higher = more signal;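 further: cells grown under basal conditions without added stimulus; test concentration not given here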
[6] = basal HepG2 mitochondrial membrane potential changes, profiling panel, cell-based, JC-1 fluorescence, 24 h, 100 nL compound (AID 1167); conditions: higher = more signal; further: test concentration not given here
[7] = basal 3T3-L1 adipocyte mitochondrial potential changes, profiling panel, cell-based, JC-1 fluorescence, 3T3-L1 adipocytes, 24 h, 100 nL compound (AID 1168); conditions: JC-1 mitochondrial fluorescence, higher = more signal, called active from +8 up or from −8 down; further: test concentration not given here
[8] = basal RPMI8226 mitochondrial membrane potential changes, profiling panel, cell-based, JC-1 fluorescence, 24 h, 100 nL compound (AID 1169); conditions: RPMI8226 myeloma, JC-1 mitochondrial potential fluorescence, higher = more signal; further: test concentration not given here
[9] = basal MM1S mitochondrial membrane potential changes, profiling panel, cell-based, JC-1 fluorescence, 24 h, 100 nL compound (AID 1170); conditions: higher = more signal; further: test concentration not given here
[10] = A549 lung cancer cell viability effects, profiling panel, resazurin fluorescence, 24 h, PK04 Diversity Set (AID 1171); conditions: higher = more signal, called active from +8 up or from −8 down; further: test concentration not given here
[11] = HepG2 liver cancer cell viability effects, profiling panel, resazurin fluorescence, 24 h, PK04 Diversity Set (AID 1172); conditions: higher = more signal; further: test concentration not given here
[12] = basal S. cerevisiae growth modulation, no modifier, primary screen, OD600, strain BY4716, 24 h, basal condition (AID 1173); conditions: OD600, 24 h, higher = more signal, called active from +8 up or from −8 down
[13] = MM1S myeloma cell viability, profiling panel, resazurin fluorescence, basal, 24 h, PK04 Diversity Set (AID 1174); conditions: higher = more signal, called active from +8 up or from −8 down;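 further: MM1S multiple myeloma cell line; test concentration not given here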
[14] = biological target: Dihydroorotate dehydrogenase (quinone), mitochondrial (Plasmodium falciparum (isolate 3D7)) (UniProt Q08210); test: PfDHODH enzyme inhibitors, primary screen, biochemical, C-terminal His tag, absorbance 600 nm (AID 1175); conditions: DCIP absorbance 600 nm, higher = more signal, called active from +8 up or from −8 down;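 further: recombinant parasite enzyme with a five histidine tag at its C terminus; test concentration not given here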
Chain of Dihydroorotate dehydrogenase (quinone), mitochondrial (Plasmodium falciparum (isolate 3D7)) (Q08210 whole entry, looked up): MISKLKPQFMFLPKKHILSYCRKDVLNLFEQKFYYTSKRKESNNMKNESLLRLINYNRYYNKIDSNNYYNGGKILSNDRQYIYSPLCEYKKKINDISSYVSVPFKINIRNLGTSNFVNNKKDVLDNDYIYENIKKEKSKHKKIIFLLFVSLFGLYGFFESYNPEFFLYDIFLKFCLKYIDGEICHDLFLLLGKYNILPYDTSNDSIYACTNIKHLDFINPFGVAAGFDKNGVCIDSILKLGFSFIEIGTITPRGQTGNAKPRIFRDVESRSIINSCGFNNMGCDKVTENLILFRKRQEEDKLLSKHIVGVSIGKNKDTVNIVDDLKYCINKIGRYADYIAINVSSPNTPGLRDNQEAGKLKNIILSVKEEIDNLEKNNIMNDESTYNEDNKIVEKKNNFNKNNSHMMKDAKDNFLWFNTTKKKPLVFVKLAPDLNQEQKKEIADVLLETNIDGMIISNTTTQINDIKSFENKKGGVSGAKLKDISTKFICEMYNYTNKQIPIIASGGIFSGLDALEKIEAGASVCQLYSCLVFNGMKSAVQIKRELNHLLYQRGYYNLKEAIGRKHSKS

[15] = P. aeruginosa biofilm formation inhibitors, primary screen, strain PAO1, LB-PBS medium, absorbance 600 nm (AID 1176); further: test concentration not given here; conditions: P. aeruginosa PAO1 growth/biofilm, A600, 12 h; higher = more signal
[16] = S. cerevisiae RM11-1a growth modifiers, primary screen, strain RM11-1a, OD600, basal, 24 h (AID 1177); conditions: OD600, 24 h, higher = more signal, called active from +8 up or from −8 down;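 further: cultures grown under basal conditions with no added stressor; test concentration not given here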
[17] = E. coli acrAB mutant growth effects, primary screen, E. coli filamentation inducers, strain DRC39, OD650, 24 h (AID 1178); conditions: higher = more signal, called active from +8 up or from −8 down;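 further: growth measured as culture turbidity by optical density at 650 nm; test concentration not given here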
[18] = E. coli acrAB mutant growth effects, primary screen, E. coli filamentation inducers, strain DRC39, OD650, 48 h (AID 1179);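 further: screen aims at cell division blockers that make cells filament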; conditions: E. coli DRC39 delta-acrAB growth, higher = more signal, called active from +8 up or from −8 down
[19] = RPMI8226 myeloma cell viability, profiling panel, resazurin fluorescence, basal, 24 h, PK04 Diversity Set (AID 1180); conditions: higher = more signal;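 further: RPMI8826 multiple myeloma cell line at 5000 cells per well; test concentration not given here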
[20] = biological target: E3 ubiquitin-protein ligase XIAP (Homo sapiens) (UniProt P98170); test: XIAP binders, primary screen, biophysical, small-molecule microarray, fluorescence 635 nm (AID 1181); conditions: small-molecule microarray binding, higher = more signal;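 further: score merges 667 nm emission and signal to noise over triplicate slides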
Chain of E3 ubiquitin-protein ligase XIAP (Homo sapiens) (P98170 whole entry, looked up): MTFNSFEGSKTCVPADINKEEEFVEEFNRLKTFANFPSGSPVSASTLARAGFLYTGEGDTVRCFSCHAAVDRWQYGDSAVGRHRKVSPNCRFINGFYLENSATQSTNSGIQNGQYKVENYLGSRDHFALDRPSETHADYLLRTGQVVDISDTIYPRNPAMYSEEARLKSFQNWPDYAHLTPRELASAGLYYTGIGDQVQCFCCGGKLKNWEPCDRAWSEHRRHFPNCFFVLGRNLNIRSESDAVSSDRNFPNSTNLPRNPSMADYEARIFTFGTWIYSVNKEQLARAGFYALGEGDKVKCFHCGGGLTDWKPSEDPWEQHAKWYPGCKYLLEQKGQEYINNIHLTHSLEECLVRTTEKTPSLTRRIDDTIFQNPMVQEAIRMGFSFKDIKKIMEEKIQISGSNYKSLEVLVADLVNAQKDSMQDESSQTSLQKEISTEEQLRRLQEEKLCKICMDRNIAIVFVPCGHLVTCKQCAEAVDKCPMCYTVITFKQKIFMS

Compound: COCCOC(=O)N1C(=O)[C@@]2(c3cc(C#CCNC(N)=O)ccc31)[C@H](C(=O)Nc1nc3ccccc3s1)[C@H]1C(=O)O[C@H](c3ccccc3)[C@H](c3ccccc3)N1[C@@H]2c1ccc(OCCO)cc1
- z-score [1]: -0.649
- z-score [2]: 1.2
- z-score [3]: -1.22
- z-score [4]: -2.58
- z-score [5]: -0.0496
- z-score [6]: -3.26
- z-score [7]: 1 (inactive)
- z-score [8]: -0.692
- z-score [9]: -1.53
- z-score [10]: 0.385 (inactive)
- z-score [11]: 0.382
- z-score [12]: 1.83 (inactive)
- z-score [13]: 0.114 (inactive)
- composite z-score [14]: -0.716 (inactive)
- z-score [15]: 2.41 (inactive)
- z-score [16]: 1.41 (inactive)
- z-score [17]: -0.27 (inactive)
- z-score [18]: -0.463 (inactive)
- z-score [19]: -0.397
- composite z-score [20]: 0.0402

Compound: CN(C)C(=O)[C@]1(Cc2ccccc2N=[N+]=[N-])N=C(c2ccc(OCCCO)cc2)O[C@@H]1c1ccccc1N=[N+]=[N-]
- z-score [1]: 0.03
- z-score [2]: 0.899
- z-score [3]: -0.468
- z-score [4]: -3.3
- z-score [5]: -3.67
- z-score [6]: 1.53
- z-score [7]: 1.41 (inactive)
- z-score [8]: -0.946
- z-score [9]: -1.8
- z-score [10]: -2.16 (inactive)
- z-score [11]: -1.08
- z-score [12]: -1.57 (inactive)
- z-score [13]: -2.65 (inactive)
- composite z-score [14]: -0.828 (inactive)
- z-score [15]: 0.438 (inactive)
- z-score [16]: 0.667 (inactive)
- z-score [17]: 1.01 (inactive)
- z-score [18]: 2.07 (inactive)
- z-score [19]: -3.87
- composite z-score [20]: -0.178

Compound: CC(CO)N1C(=O)[C@@H]2C3C(=O)OCCC/C=C\[C@H]3OC23C=CCN(C(C)(C)C)C(=O)[C@@H]13 (stereo not given in full)
- z-score [1]: -0.241
- z-score [2]: -0.557
- z-score [3]: 0.775
- z-score [4]: 1.41
- z-score [5]: 0.995
- z-score [6]: 0.285
- z-score [7]: 0.521 (inactive)
- z-score [8]: -0.458
- z-score [9]: -1.26
- z-score [10]: -0.717 (inactive)
- z-score [11]: -0.181
- z-score [12]: -0.382 (inactive)
- z-score [13]: -0.261 (inactive)
- composite z-score [14]: -4.03 (inactive)
- z-score [15]: 0.727 (inactive)
- z-score [16]: -0.0192 (inactive)
- z-score [17]: 0.855 (inactive)
- z-score [18]: 0.956 (inactive)
- z-score [19]: -0.178
- composite z-score [20]: 0.801

Compound: O=C(c1ccccc1)N1C(=O)[C@@]2(Cc3ccccc31)N=C(c1ccc(OCCCO)cc1)O[C@H]2c1ccccc1
- z-score [1]: -1.31
- z-score [2]: 0.668
- z-score [3]: -1.58
- z-score [4]: -3.54
- z-score [5]: -4.36
- z-score [6]: 0.157
- z-score [7]: 0.479 (inactive)
- z-score [8]: -1.19
- z-score [9]: -2.17
- z-score [10]: -1.62 (inactive)
- z-score [11]: -1.01
- z-score [12]: -0.123 (inactive)
- z-score [13]: -2.94 (inactive)
- composite z-score [14]: -0.138 (inactive)
- z-score [15]: 0.702 (inactive)
- z-score [16]: 0.655 (inactive)
- z-score [17]: -0.399 (inactive)
- z-score [18]: -0.239 (inactive)
- z-score [19]: -3.43
- composite z-score [20]: 0.327

Compound: CC(C)NC(=O)[C@@]1(C)c2ccccc2C(=O)N(Cc2cc(C(F)(F)F)cc(C(F)(F)F)c2)[C@H]1c1ccc(CO)cc1
- z-score [1]: 1.25
- z-score [2]: -0.562
- z-score [3]: 0.481
- z-score [4]: -0.137
- z-score [5]: -0.825
- z-score [6]: 0.718
- z-score [7]: 0.468 (inactive)
- z-score [8]: -0.382
- z-score [9]: -0.527
- z-score [10]: -0.558 (inactive)
- z-score [11]: 0.121
- z-score [12]: 0.0934 (inactive)
- z-score [13]: -1.21 (inactive)
- composite z-score [14]: 0.356 (inactive)
- z-score [15]: 0.224 (inactive)
- z-score [16]: 0.784 (inactive)
- z-score [17]: 0.162 (inactive)
- z-score [18]: 0.23 (inactive)
- z-score [19]: -0.148
- composite z-score [20]: 0.0868

Compound: O=C1NC(=O)C2C1C=CC(C(O)c1cccs1)N2Nc1ccc(Cl)cc1Cl (stereo not given)
- z-score [1]: -0.599
- z-score [2]: -0.191
- z-score [3]: -0.165
- z-score [4]: -1.71
- z-score [5]: -0.884
- z-score [6]: -2.1
- z-score [7]: 0.0583 (inactive)
- z-score [8]: 0.236
- z-score [9]: -0.219
- z-score [10]: -0.523 (inactive)
- z-score [11]: -1.14
- z-score [12]: -6.97 (inactive)
- z-score [13]: -0.597 (inactive)
- composite z-score [14]: 0.572 (inactive)
- z-score [15]: 1.08 (inactive)
- z-score [16]: 1.45 (inactive)
- z-score [17]: 0.0751 (inactive)
- z-score [18]: -0.86 (inactive)
- z-score [19]: -0.229
- composite z-score [20]: 0.0374

Compound: CC1(C)[C@@H]2CC(C(O)C3C=CC4C(=O)N(Cc5ccccc5)C(=O)C4N3n3cnnc3)=C[C@H]1C2 (stereo not given in full)
- z-score [1]: -0.868
- z-score [2]: -0.622
- z-score [3]: 0.0607
- z-score [4]: -0.0282
- z-score [5]: 0.346
- z-score [6]: -0.237
- z-score [7]: 0.352 (inactive)
- z-score [8]: -0.124
- z-score [9]: -0.649
- z-score [10]: 1.18 (inactive)
- z-score [11]: 0.883
- z-score [12]: 1.22 (inactive)
- z-score [13]: -0.12 (inactive)
- composite z-score [14]: 0.525 (inactive)
- z-score [15]: -0.445 (inactive)
- z-score [16]: 1.29 (inactive)
- z-score [17]: -0.539 (inactive)
- z-score [18]: 0.102 (inactive)
- z-score [19]: -0.192
- composite z-score [20]: 0.136

Compound: C=C(COC)/C(=C/C[C@@H](OC(=O)c1ccncc1)c1ccc(CO)o1)c1cc(C(=O)OC)ccc1OC
- z-score [1]: 0.27
- z-score [2]: -0.766
- z-score [3]: 0.466
- z-score [4]: -0.761
- z-score [5]: -0.27
- z-score [6]: 0.232
- z-score [7]: -0.478 (inactive)
- z-score [8]: -0.277
- z-score [9]: -1.28
- z-score [10]: 0.386 (inactive)
- z-score [11]: 0.755
- z-score [12]: -0.439 (inactive)
- z-score [13]: 0.0477 (inactive)
- composite z-score [14]: -2.14 (inactive)
- z-score [15]: 1.03 (inactive)
- z-score [16]: 0.0707 (inactive)
- z-score [17]: 1.19 (inactive)
- z-score [18]: 1.03 (inactive)
- z-score [19]: 0.515
- composite z-score [20]: 1.7
